The source of these data is PubChem BioAssay AID1490 (National Center for Advancing Translational Sciences (NCATS), 2009).

Screen size: about 310,000 compounds; about 11,000 (3.5%) were called active. Another 4% or so got no clear call; they are omitted. What follows is part of a selection rich in actives, with near analogues and random picks from the rest. Unmarked numbers belong to inactive results. Calls follow the shape of the dose curve; as a rule, active = well fitted inhibition curve with a large enough effect; inconclusive = small, poorly fitted or top-dose-only effect, or another doubt; inactive = no such curve, though single readings can be large or run the other way.
Potency is read from the fitted curve at half-maximal effect.

In this assay the target is 4'-phosphopantetheinyl transferase ffp (Bacillus subtilis) (UniProt Q9F4F7). Description: qHTS Assay for Inhibitors of Bacillus subtilis Sfp phosphopantetheinyl transferase (PPTase).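 Also: the enzyme is Sfp with the accession as filed and its product quenches rhodamine fluorescence.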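 As to largest response in the series, negative = inhibition: 0% = enzyme reaction without inhibitor and -100% = no enzyme wells.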 To be noted: Biochemical Sfp PPTase activity. In short, it runs like this: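 Buffer: 50 mM Hepes-Na pH 7.6, 10 mM MgCl2, 0.01% Nonidet P-40, 0.01% BSA. Enzyme 15 nM, pre-exposed to compound 15 min; substrates then added and fluorescence change tracked over 30 min.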
Regarding `Cc1ccc(CNC(=O)C(=O)c2cn(CC(=O)N3CCOCC3)c3ccccc23)cc1`, the largest response in the series, negative = inhibition is 6.58%. As for `COc1ccc(-c2oc3ncn(Cc4ccco4)c(=N)c3c2-c2ccc(OC)cc2)cc1`, the Potency was 39.8 µM (active).

With `COc1ccc(CNC(=O)CSc2n[nH]c(N)n2)cc1OC`, the largest response in the series, negative = inhibition is 2.91%. Still for that read-out and setting: as for `Cc1ccc(C(=O)NCCNC(=O)c2ccccc2)cc1`, the figure is 10.8%. For `COC(=O)c1cccc(-n2[nH]nnc2=S)c1`, the Potency is 15.8 µM (active). As to `CCN1CCN(C(c2cccnc2)c2cc(Cl)c3cccnc3c2O)CC1` (centres undefined), the Potency was 39.8 µM (active).

As for `COCCNC(=S)Nc1cc(S(=O)(=O)N2CCOCC2)ccc1N1CCCCC1`, the Potency was 1 µM (active). For the compound `Nc1nc(Nc2ccccc2)nc(NCCO)c1[N+](=O)[O-]`, the largest response in the series, negative = inhibition is 13.5%. On the same count and under the same terms, as for `C=C(C(C)=O)C(O)c1ccc([N+](=O)[O-])cc1` (centres undefined), the figure is -25.7%. As to `CN1CCN(C(=O)c2cnn(-c3ccccc3)c2NC(=O)c2ccc([N+](=O)[O-])cc2)CC1`, the largest response in the series, negative = inhibition was 1.55%.

In the case of `COc1ccc(CCNC(=O)c2c(C)nn(-c3ccccc3)c2Cl)cc1`, the largest response in the series, negative = inhibition was 9.27%. The same measure, in the same setting: as for `O=C(NNS(=O)(=O)c1ccc([N+](=O)[O-])cc1)C1CCCCC1`, the figure is 5.3%; as for `CCc1[nH]nc(C(=O)N2CCCC(CO)(Cc3ccc(F)cc3F)C2)c1C` (centres undefined), 4.7%. In the case of `COC(=O)/C(=C\Nc1ccccc1)NC(=O)c1ccc(Cl)cc1Cl`, the Potency was 79.4 µM (active). As to `COc1cccc(OCC(=O)Nc2ccccc2C(N)=O)c1`, the largest response in the series, negative = inhibition was 10.7%.

Consider `CN(CCO)S(=O)(=O)c1ccc2c(c1)C(=O)c1cc(S(=O)(=O)N(C)CCO)ccc1-2`, for which the largest response in the series, negative = inhibition is 0.575%.

`O=c1cc(CO)oc(C(Nc2cccc(C(F)(F)F)c2)c2ccccn2)c1O` (centres undefined): the Potency was 7.94 µM (active). With `Cc1cccc(-c2cc(=O)c3cc(C)ccc3o2)c1`, the Potency is 3.55 µM (active). As to `N#Cc1c(-c2ccc(Cl)cc2)c2c([nH]c1=S)CCCC2`, the largest response in the series, negative = inhibition is -5.85%. `COc1ccc2[nH]c(=O)c(CN(Cc3nnnn3CCc3ccccc3)CC3CCCO3)cc2c1` (centres undefined): the largest response in the series, negative = inhibition is 0.899%. For `CCc1cccc(NC(=O)CCCN2C(=O)C(c3ccccc3)Oc3cccnc32)c1` (centres undefined), the largest response in the series, negative = inhibition is 11.6%. Same read-out and setting: for `CCc1nccn1CCC(=O)N1CCCC(N2CCN(c3ccccc3F)CC2)C1` (centres undefined) the value was 1.37%; for `O=C(Nc1cccc(F)c1)[C@@H]1CCCN1`, 1.19%. `CN(Cc1ccco1)c1ncncc1-c1ccoc1`: the Potency was 79.4 µM (active).

Turning to `Cc1cc(NC(=O)c2ccco2)c(=O)n(Cc2c(F)cccc2Cl)c1`, the largest response in the series, negative = inhibition was -1.88%.

For the compound `CC(=O)Nc1c2c(nn1-c1ccc(C)cc1C)CS(=O)C2` (centres undefined), the largest response in the series, negative = inhibition was 9.45%. The same measure, in the same setting: for `NC(=O)c1oc2ccccc2c1NC(=O)Cc1ccccc1` the value was 0.75%; for `CC1CCC(NS(=O)(=O)c2ccc3c(c2)n(C)c(=O)c(=O)n3C)CC1` (centres undefined), 8.22%. As for `S=c1[nH]nc(NCCc2ccccc2)s1`, the Potency was 22.4 µM (active). As for `CCC(CC)C(=O)Nc1c2c(nn1-c1ccc(C)cc1)CS(=O)(=O)C2`, the largest response in the series, negative = inhibition is 4.15%. The same measure, in the same setting: for `O=C(O)c1ccc2c(c1)C(=O)N(NC(=O)c1ccc(O)cc1)C2=O` the value was 1.07%; for `COc1ccc(S(=O)(=O)NCC(=O)NCc2cc(=O)n(C)c(=O)n2C)cc1F`, 14.7%; for `CCC(C)NC(=O)c1ccccc1NC(=O)c1ccccc1N(C)S(C)(=O)=O` (centres undefined), 17.5%. For the compound `COC(=O)C1=C(C(=O)OC)[C@@H]2N(C)c3ccccc3[C@@]23C[C@@H](C(=O)OC)N(S(=O)(=O)c2ccc(Br)cc2)C3=N1`, the largest response in the series, negative = inhibition is 14%. Take `CCc1ccc(OCC(=O)NCC(c2ccc(Cl)cc2)N2CCCCC2)cc1` (centres undefined): the largest response in the series, negative = inhibition was -3.22%.

For the compound `Cn1c(SCC(=O)c2ccc(F)cc2)nnc1-c1ccccn1`, the largest response in the series, negative = inhibition is -4.04%.

Regarding `COc1cc(C2CC(=O)N3CN(Cc4ccccc4)CSC3=C2C#N)ccc1OCc1ccccc1` (centres undefined), the Potency was 3.55 µM (active). For `CCOCc1nnc(NC(=O)CCC2CCCCC2)s1`, the largest response in the series, negative = inhibition is 18.1%. Consider `O=C(Nc1ccnn1C1CCN(Cc2cccc(OCCO)c2)CC1)C1CCCC1`, for which the largest response in the series, negative = inhibition is -0.971%.

On to `c1ccc(NCc2cccc3ccccc23)nc1`, for which the largest response in the series, negative = inhibition is -7.37%.

As for `COc1ccccc1N1CC(C(=O)Nc2nnc(SCC(=O)NCC3CCCO3)s2)CC1=O` (centres undefined), the Potency was 50.1 µM (active). In the case of `CN(CC(=O)NCc1ccncc1)S(=O)(=O)c1ccc(Br)cc1`, the largest response in the series, negative = inhibition is 13.4%. `CC(C)c1cc(C(=O)N/N=C/c2ccoc2)c(O)c(C(C)C)c1`: the largest response in the series, negative = inhibition was 13.5%. Still for that read-out and setting: as for `O=C(c1ccncc1)N1CCC2(CCN(Cc3cc(C(F)(F)F)cc(C(F)(F)F)c3)CC2)CC1`, the figure is 8.21%. `COc1ccc([N+](=O)[O-])cc1NCC(=O)c1ccc(C)cc1`: the largest response in the series, negative = inhibition is -11.6%. As to `Fc1ccc(OCc2nn3c(Cn4nnc5ccccc54)nnc3s2)cc1`, the Potency was 15.8 µM (active).

In the case of `CCC(C)Sc1nc2c(cnn2-c2ccc(F)cc2)c(=O)[nH]1` (centres undefined), the largest response in the series, negative = inhibition was -3.22%. The same measure, in the same setting: for `O=S(=O)(c1ccccc1)N(Cc1cccc(F)c1)c1ccccc1` the value was 13.8%; for `O=C(COc1ccc(Cl)cc1Cl)N/N=C/c1ccccn1`, -29.7%. Take `CCc1ccc(CN(C)C(=O)C2CCC(=O)N(Cc3cccc(OC)c3)C2)nc1` (centres undefined): the largest response in the series, negative = inhibition was 14.7%. Take `O=C(Nc1cccc(C(F)(F)F)c1)c1cc(Br)cc(Br)c1O`: the largest response in the series, negative = inhibition was -10.2%. Still for that read-out and setting: as for `O=C(CN1CCOCC1)Nc1cc(Cl)ccc1Cl`, the figure is 2.24%; as for `C[C@]12CC[C@@H]3c4ccc(O)cc4C[C@@H](CCCCCCCCCS(=O)CCCC(F)(F)C(F)(F)F)C3[C@@H]1CC[C@@H]2O` (some centres undefined), -0.311%. As to `COCOc1cc(OC)ccc1C(=O)/C=C/c1ccc([N+](=O)[O-])cc1`, the largest response in the series, negative = inhibition was 0.0276%. Same read-out and setting: for `COC(=O)c1c(NC(=O)c2ccc(S(=O)(=O)N3CCOCC3)cc2)sc2c1CCN(C(C)C)C2` the value was 6.28%. For the compound `CCN(CC)/[N+]([O-])=N/Oc1cc(O/[N+]([O-])=N/N2CCCC2CO)c([N+](=O)[O-])cc1[N+](=O)[O-]` (centres undefined), the largest response in the series, negative = inhibition is -6.67%. Regarding `COc1ccccc1NC(=O)C(C)OC(=O)CC1CCCC1` (centres undefined), the largest response in the series, negative = inhibition was 16.2%. The same measure, in the same setting: for `NC(=O)C1CCCN(CC(=O)N2CCN(c3ccccc3)CC2)C1` (centres undefined) the value was 19%. Take `O=C(N/N=C/C=C/c1ccco1)c1cccs1`: the Potency is 10 µM (active). Regarding `CCOc1ccc(Cn2nnc(C(=O)NCc3ccccc3)c2N)cc1`, the largest response in the series, negative = inhibition was 9.87%. In the case of `Oc1c(C(c2cccs2)N2CCN(c3ccc(F)cc3)CC2)sc2ncnn12` (centres undefined), the largest response in the series, negative = inhibition is 13.9%. As for `O=C(O)C1CC=CCC1C(=O)Nc1ccccc1C(=O)N1CCN(c2ccccc2)CC1` (centres undefined), the largest response in the series, negative = inhibition was 22.9%. Consider `CCc1ccc(OCC(=O)OC(C)C(=O)NC2CC2)cc1` (centres undefined), for which the largest response in the series, negative = inhibition is 6.01%. For the compound `S=c1[nH]c2ccccc2c2ccccc12`, the Potency was 50.1 µM (active). Regarding `CCOC(=O)c1c(NC(=O)CSc2nccc(=O)[nH]2)sc(C)c1C`, the largest response in the series, negative = inhibition was 2.75%. As to `COC(=O)C(CC(=O)Nc1cc(C)ccc1C)Nc1ccccc1OC` (centres undefined), the largest response in the series, negative = inhibition was 28.6%.

With `Cc1cc(C)c2oc(C(=O)Nc3ccc(S(=O)(=O)Nc4nccc(C)n4)cc3)cc(=O)c2c1`, the largest response in the series, negative = inhibition was 13.2%. For the compound `COc1cccc(-c2noc(C3CCCN(C(=O)c4ccc(F)cc4)C3)n2)c1` (centres undefined), the largest response in the series, negative = inhibition is 12.5%. `CN(C)S(=O)(=O)c1cccc(-c2nn(-c3ccccc3)cc2/C=C2\SC(=S)N(CC(=O)O)C2=O)c1`: the Potency is 56.2 µM (active).

In the case of `CCOCCOC(=O)C(C)Oc1ccc(Oc2ncc(C(F)(F)F)cc2Cl)cc1` (centres undefined), the largest response in the series, negative = inhibition was -1.26%.

As for `O=C(O)CC/C(=C\c1cc2c(cc1Br)OCO2)c1nc2ccccc2s1`, the Potency is 50.1 µM (active). With `CSc1ccccc1NC(=O)c1cc(Cl)sc1Cl`, the largest response in the series, negative = inhibition was 9.55%.

In the case of `O=C(Nc1cccc(Cl)c1)OCc1ccccn1`, the largest response in the series, negative = inhibition is 3.07%. With `O=c1[nH]c(-c2ccccc2)c(-c2ccccc2)[nH]1`, the largest response in the series, negative = inhibition was 2.86%. In the case of `CCCc1cc(=S)n2c([nH]c3ccccc32)c1C#N`, the Potency was 56.2 µM (active).

As for `COc1c(O)cc2oc(-c3ccc(O)c(O)c3)cc(=O)c2c1O`, the Potency is 50.1 µM (active). With `O=C(c1cnc(Cl)c(Cl)c1)N1CCN(S(=O)(=O)c2ccc(F)cc2)CC1`, the largest response in the series, negative = inhibition was -5.59%.

`O=C(O)CCCn1cc(NC(=O)COc2cccc(Cl)c2)cn1`: the largest response in the series, negative = inhibition is 12.9%. On to `CC(C)=CCc1c(O)c(CC=C(C)C)c2occ(-c3ccc(O)cc3)c(=O)c2c1O`, for which the largest response in the series, negative = inhibition is -6.29%. With `Cc1cc(SCC(=O)c2ccccc2)nc(SCC(=O)c2ccccc2)n1`, the largest response in the series, negative = inhibition was 11.4%.

With `CC(C)(C)NCCCOc1ccc(Cl)cc1C(C)(C)C`, the Potency was 50.1 µM (active).

On to `Cc1cc(NC(=O)CCN2CCN(Cc3ccccc3)CC2)ccc1Br`, for which the largest response in the series, negative = inhibition was -5.6%. Still for that read-out and setting: for `C=CCCN(C(Cc1ccccc1)C(=O)OC)S(=O)(=O)c1cc(Br)ccc1Br` (centres undefined) the value was 7.63%; for `O=C(NCc1ccc2c(c1)OCO2)C(=O)NCC1OCCN1S(=O)(=O)c1ccc(F)cc1` (centres undefined), 4.15%. Regarding `CCOc1ccccc1NC(=O)Cn1nnc(C(=O)NCc2cccs2)c1N`, the Potency is 50.1 µM (active). Turning to `CCOc1cc(-c2noc(CCCC(=O)NC3CCCCC3)n2)ccc1OC`, the largest response in the series, negative = inhibition was 13%. As for `COc1cc(OC)cc(C(=O)Nc2nnc(SCC(=O)NCC3CCCO3)s2)c1` (centres undefined), the largest response in the series, negative = inhibition was -4.79%. Still for that read-out and setting: for `COc1ccc(CN2C3CCCC2CC(NC(=O)c2cccc(F)c2)C3)cc1` (centres undefined) the value was 9.04%. As for `O=C(Cn1nc([N+](=O)[O-])nc1Br)NC1CCCCC1`, the largest response in the series, negative = inhibition was 16.4%. Regarding `Cc1ccc(C(=O)NNC(=O)c2cc3cc4ccccc4nc3s2)cc1`, the largest response in the series, negative = inhibition is -2.23%. With `O=Cc1cn(-c2ccccc2)nc1-c1ccccn1`, the largest response in the series, negative = inhibition is 19.4%. With `COc1ccc(Cn2c(=O)cc(C)[nH]c2=S)cc1`, the largest response in the series, negative = inhibition was -4.49%.

`COC(=O)c1ccc(NC(=O)CSc2nncn2-c2cccnc2)cc1`: the largest response in the series, negative = inhibition was 16.4%. `Cc1nc2cnc(N3CCNCC3)nc2n(CCc2ccccc2)c1=O`: the largest response in the series, negative = inhibition is -8.2%.
